Screens (PubChem)
Sampled rows, rich in hits. Any-hit rate of the full collection: about 11%.
JMJD2A Tudor inh – JMJD2A Tudor domain (human) inhibition. O75164. AlphaScreen JMJD2A-Tudor / H3K4me3 peptide binding. Potency, µM (titrated, usually from 114 µM), for the others: at the highest dose activity change, negative = inhibition, usual class: inhibitors. 4.4% of 390,000 active; further: on the % scale 0 is the no-effect control and ±100 the full control effect; nearly all actives have a fitted effect of over 50% in size
HP1b binding inh – blocks HP1-beta chromodomain binding to methylated histone tails | AlphaScreen HP1-beta / biotin-H3K9me3 peptide binding | Potency, µM (top dose mostly 114 µM), for inactives: top-dose activity change, negative = inhibition, usual class: inhibitors | 0.56% of 390,000 active; further: nearly all actives have a fitted effect of over 70% in size
Target sequence (P83916 whole entry, looked up): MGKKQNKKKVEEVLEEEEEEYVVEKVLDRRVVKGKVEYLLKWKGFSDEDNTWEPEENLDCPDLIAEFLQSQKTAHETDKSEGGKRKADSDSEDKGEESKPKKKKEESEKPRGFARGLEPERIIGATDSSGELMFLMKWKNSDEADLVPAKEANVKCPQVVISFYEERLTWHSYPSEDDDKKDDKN
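AlphaScreen: HP1-beta (50 nM) preformed 30 min with biotin-H3(1-18)K9me3 peptide (50 nM) in PBS pH 7.4, 0.01% Tween-20. Compound added for 30 min at RT, then streptavidin donor/nickel chelate acceptor beads (10 ug/mL) for 30 min.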
BAZ2B inh – inhibitors of human BAZ2B bromodomain; Q9UIF8; AlphaScreen BAZ2B-H3K14Ac peptide displacement; Potency, µM (highest dose often 114 µM), without a hit: top-dose activity change, negative = inhibition, usual class: inhibitors; 4.4% of 360,000 active; further: on the % scale 0 is the no-effect control and ±100 the full control effect; nearly all actives have a fitted effect of over 60% in size
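BAZ2B (50 nM) with biotin-H3(5-23)K14Ac peptide (50 nM) in PBS pH 7.4, 0.01% Tween-20, preformed 30 min, then compound 30 min at room temperature; top concentration 110uM. AlphaScreen streptavidin donor/nickel chelate acceptor beads (10 ug/mL final), 20 min dark, signal read.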
G9a block – G9a (human) methyltransferase inhibition; Q96KQ7; G9a H3K9 monomethylation, AlphaScreen, 2 h; Potency, µM (highest dose often 102 µM), for inactives: at the top dose activity, negative = inhibition, actives largely listed as inhibitors; 8.8% of 350,000 active; further: on the % scale 0 is the no-effect control and ±100 the full control effect; nearly all actives have a fitted effect of over 75% in size
Target sequence (Q96KQ7 913-1193 limits assumed): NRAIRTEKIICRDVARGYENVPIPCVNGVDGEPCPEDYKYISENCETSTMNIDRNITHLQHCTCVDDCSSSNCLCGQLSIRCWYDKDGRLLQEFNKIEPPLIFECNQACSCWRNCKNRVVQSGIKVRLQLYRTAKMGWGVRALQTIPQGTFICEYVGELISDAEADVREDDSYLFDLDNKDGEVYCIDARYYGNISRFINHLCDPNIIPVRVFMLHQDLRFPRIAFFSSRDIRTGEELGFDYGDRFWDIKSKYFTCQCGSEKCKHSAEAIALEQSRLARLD
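AlphaScreen detection with an anti-monomethyl H3K9 antibody quantified product after a 2 h room-temperature reaction containing 500 nM biotinylated H3K9 peptide, 20 µM SAM and 20 nM enzyme, which had been preincubated 15 min with compound.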
L3MBTL1 block – blocks human L3MBTL1. Potency, µM (highest dose often 57.1 µM), without a hit: at the highest dose activity, negative = inhibition, actives largely listed as inhibitors. Q9Y468. AlphaScreen L3MBTL1–H3K9me1 peptide binding. AID 485360. 0.66% of 230,000 active; further: on the % scale 0 is the no-effect control and ±100 the full control effect; nearly all actives have a fitted effect of over 60% in size
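L3MBTL1 50 nM + b-AHA-H3(1-15)K9me1 75 nM, 30 min RT; compound added, 30 min RT; streptavidin donor/Ni-chelate acceptor beads 10 ug/mL each final, 30 min RT dark; AlphaScreen read.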
Active calls of the source: *; ? = inconclusive; nt = no result given; ! = a repeat was not active; [ ] = dose if it differs, or a comment. The call rests on the fitted dose curve; in most records, active means well fitted inhibition curve with a large enough effect; inconclusive means small, poorly fitted or top-dose-only effect; inactive means no such curve, though single readings can be large or run the other way. Potency means the concentration at half of the fitted maximal effect.

SMILES	JMJD2A Tudor inh	HP1b binding inh	BAZ2B inh	G9a block	L3MBTL1 block
Cc1ccc(CNC(=O)CCc2nc3cccnc3n2Cc2ccccc2)cc1	-5.3%	44.3%	-25.3%	-2.9%[59 µM]	nt
CCN1/C(=C/c2ccc3cc(C)ccc3[n+]2CC)Sc2ccccc21	-43.2%	?	44.7µM*	7.94µM*	-4.7%
NC(=O)c1c(N)sc2c1CCCC2	-32.1%	1.8%	?	2.51µM*	0.0%
COc1cc(OC)cc(-c2c(-c3cccs3)c3cc(-c4ccc(N(C)C)nc4)ccc3n2C)c1	?	14.1%	56.2µM*	3.1%[0.501 µM]	-2.2%
O=C1c2ccccc2C(Nc2ccc3c(c2)OCO3)N1Cc1ccco1 (stereo unspecified)	56.2µM*	?	44.7µM*	10µM*	-6.5%
CCOc1ccc(NC(=O)C(NS(=O)(=O)c2ccc3c(c2)CCN3C(C)=O)C(C)C)cc1 (stereo unspecified)	-21.3%	26.9%	nt	2.6%[59 µM]	nt
COc1ccccc1NC(=O)c1oc2ccccc2c1NC(=O)Cc1cccs1	-23.5%	36.0%	-10.7%	5.6%[59 µM]	nt
Cc1cccc(NC(=O)CSc2ccc(-c3ccccn3)nn2)c1C	8.91µM*	27.7%	2.82µM*	7.1%	nt
O=c1c(-c2ccco2)[n+]([O-])c2ccccc2n1OCc1c(F)cccc1F	-13.4%	10.8%	-3.4%	nt	5.2%
CCOC(=O)c1c(Nc2ccc(OC)cc2)nnc(-c2ccccc2)c1-c1ccccc1	?	-11.5%	?	7.94µM*	nt
O=C1CC(c2ccco2)CC2=C1C(c1ccncc1)n1nc(C(F)(F)F)nc1N2 (stereo unspecified)	-13.7%	32.6%	nt	nt	nt
NC(=S)Nc1cccc(-c2n[nH]c(=S)o2)c1	?	12.3%	-20.8%	39.8µM*	-0.3%
Nc1ccn(-c2ncc(C(F)(F)F)cc2Cl)c(=O)n1	3.8%[57.1 µM]	41.6%	-17.1%	25.5%[12.7 µM]	5.8%
COc1ccc(N2CCN(C(c3cccs3)C(C)NC(=O)C(=O)N3CCCCC3)CC2)cc1 (stereo unspecified)	-30.6%	0.9%	-35.3%	50.1µM*	nt
COc1ccc(C2(N3CCN(c4cc(C)ccc4C)CC3)C(=O)c3ccccc3C2=O)cc1	?	-15.3%	?	?	nt
Cn1c(Cc2cccc3ccccc23)nnc1SCC(=O)N1CCN(c2ccccc2)CC1	79.4µM*	-6.6%	?	?	-12.5%
Cc1cc(C)cc(Nc2ncc3c(n2)CC(c2ccco2)CC3=O)c1 (stereo unspecified)	89.1µM*	?	-30.8%	?	-7.7%
CN(CC(=O)Nc1n[nH]c(=S)s1)S(=O)(=O)c1cccc2cccnc12	3.55µM*	?	?	1.58µM*	nt
Cc1ccc(NC(=O)COc2coc(CN3CCc4ccccc4C3)cc2=O)c(C)c1	-13.8%	39.6%	-28.7%	50.1µM*	6.5%
O=C(Cc1c[nH]c2ccccc12)N1CCN(S(=O)(=O)c2ccc(Cl)cc2)CC1	-26.5%	-5.1%	-7.9%	14.1µM*	-11.0%
CCOc1ccccc1NC(=O)Cn1c(=O)n(-c2ccc(Cl)cc2)c(=O)c2oc3ccccc3c21	-7.7%	18.2%	-11.4%	-1.0%[59 µM]	nt
O=C(CCN1CCOCC1)N/N=C/c1cc(Br)cc(Br)c1O	?	28.1%	56.2µM*	nt	-15.5%
Cc1c(NC(=O)c2ccc(C(=O)Nc3c(C)n(C)n(-c4ccccc4)c3=O)cc2)c(=O)n(-c2ccccc2)n1C	-3.3%	39.4%	9.7%	-10.1%[0.501 µM]	-0.1%[2.29 µM]
Cc1cc(C2=NNC(=NCCc3ccccc3)SC2)c(C)n1CC1CCCO1 (stereo unspecified)	50.1µM*	?	-36.8%	35.5µM*	nt
CCOC(=O)c1ccc(NC(=O)Cn2c(=O)cc(C)c3c(C)nn(-c4ccc(CC)cc4)c32)cc1	-17.7%	17.7%	-4.2%	15.5%[59 µM]	nt
SMILES	JMJD2A Tudor inh	HP1b binding inh	BAZ2B inh	G9a block	L3MBTL1 block
CCCCCCCCCCCCCCCC(=O)N[C@H](CN1CCOCC1)[C@H](O)c1ccccc1	nt	nt	nt	10.5%[59 µM]	nt
CC(=O)c1ccc(NC(=O)COc2ccccc2-c2nc(-c3cccc(C)c3)no2)cc1	-26.2%	-7.2%	-7.8%	-30.5%[59 µM]	nt
Cc1cccc(C)c1-n1c(C)cc(/C=N/NC(=O)c2ccncc2)c1C	?	15.0%	?	?	-8.4%
Cc1cc(C)cc(NC(=O)c2ccc3c(O)c(S(=O)(=O)c4ccccc4)c(=O)[nH]c3c2)c1	-31.1%	-5.2%	-24.6%	-35.2%[59 µM]	nt
CCn1c(-c2ccccc2)csc1=Nc1ccc(O)cc1	31.6µM*	?	20µM*	3.55µM*	?
O=C(NCc1ccc(Cl)cc1)c1ccc(NC(=O)N2CC3CCCN3c3ccccc32)cc1 (stereo unspecified)	-23.2%	3.0%	-38.3%	10µM*	nt
COc1cc(C(=O)COC(=O)c2cc([N+](=O)[O-])ccc2N2CCOCC2)ccc1OC(F)F	-27.4%	15.6%	-2.5%	31.6µM*	-3.9%
O=C(CN1CCCCC1)N/N=C/c1cccc(C(F)(F)F)c1	-17.7%	2.2%	nt	nt	nt
COC(=O)c1ccc(NC(=O)CCn2cccc2)cc1	-25.7%	4.7%	?	-14.1%[59 µM]	-0.3%
O=[N+]([O-])c1ccc(O)c(C=Nc2cccc3ncccc23)c1	-18.1%	30.1%	-25.6%	13.5%[59 µM]	nt
Cc1ccc(NC(=O)c2cc(-c3cc(C)c(C)cc3O)n[nH]2)cc1C	-12.1%	17.8%	-2.9%	2.8%	nt
Cc1cc(S(=O)(=O)NC2CCCCC2)ccc1OCC(=O)NCc1ccccn1	28.2µM*	21.0%	-26.8%	10.0%[59 µM]	-6.4%
COc1cc(OC)c(OC)cc1CNCc1ccc2c(c1)OCO2	50.1µM*	8.3%	-29.0%	44.7µM*	-6.7%
CS(=O)(=O)c1cccc(C(=O)N(CCc2ccccc2)Cc2cccs2)c1	0.0%	25.4%	8.2%	79.4µM*	nt
CC(OC(=O)/C=C/c1ccc(Br)cc1)C(=O)N1CCOCC1 (stereo unspecified)	-3.6%	15.4%	-1.8%	-25.2%	1.7%
Cc1cc(NC(=O)C(C)C)ncc1NC(=O)c1ccccn1	-15.1%	-7.5%	50.1µM*	17.8µM*	10.5%
c1cncc(-c2nc(NCC3CCCO3)c3ccccc3n2)c1 (stereo unspecified)	2.1%	29.3%	8.8%	-5.6%	nt
CCOc1ccc(CCNC(=O)/C=C/c2ccco2)cc1OCC	-33.7%	4.5%	?	35.5µM*	nt
CCCCNC(=O)c1ccc2nc(-c3ccco3)c(-c3ccco3)nc2c1	25.1µM*	?	50.1µM*	7.94µM*	31.6µM*
COc1ccc(CCNC(=O)c2ccc(Cn3c(SCc4ccccc4)nc4cccnc43)cc2)cc1	-16.0%	27.4%	2.9%	-29.9%[59 µM]	nt
COc1cc(NC(=O)CSc2nc(C)c(C(=O)Nc3ccccc3)c(-c3ccc(OC)c(OC)c3)c2C#N)c(OC)cc1Cl	-22.2%	18.6%	-11.1%	-30.8%[59 µM]	nt
CCOc1ccc(-c2nonc2NC(=O)c2oc3cc(Br)ccc3c2C)cc1	39.8µM*	46.8%	-3.4%	0.7%[59 µM]	nt
CCc1ccc2oc(-c3cccc(NC(=O)c4ccc(N5CCC(C)CC5)c([N+](=O)[O-])c4)c3)nc2c1	-26.1%	5.3%	-34.4%	-33.2%[59 µM]	nt
O=C(CCC(=O)Nc1ccc(F)cc1)N/N=C/c1ccncc1	3.55µM*	3.6%	nt	6.5%	nt
O=C(Nc1ccc(N2CCCC2)cc1)c1ccccc1[N+](=O)[O-]	-6.8%	25.3%	-38.0%	12.6µM*	-2.7%
